Mito fusion act = inhibitors of mitochondrial division or activators of mitochondrial fusion. S. cerevisiae fusion-defective mutant growth rescue, CellTiterGlo 48 h. AID 485298. 0.23% of 320,000 active. Potency, µM (series often up to 46.1 µM), actives largely listed as activators; further: nearly all actives have a fitted effect of over 45% in size
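Temperature-sensitive fusion-defective S. cerevisiae (e.g. fzo1-1, mgm1-5) were grown with compound in YPEG medium (3% ethanol, 3% glycerol) for 48 hours at 37C. Growth rescue was measured as viability by CellTiterGlo luminescence after 10 minutes at ambient.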
FUS yeast rescue = rescues growth of FUS-expressing yeast; S. cerevisiae FUS-expressing, growth rescue, OD600, 24 h; Potency, µM (highest dose often 76.6 µM), usual class: activators; 0.24% of 390,000 active; AID 1347120; further: nearly all actives have a fitted effect of over 55% in size
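Quantitative HTS measuring growth restoration of FUS-toxic yeast. Galactose-induced cells (OD 0.005) were exposed 24hr at 30C to compounds at several concentrations, then absorbance at 600 nm was recorded.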
gsp antagonist = gsp mutant antagonism | Potency, µM (titrated, usually from 76.9 µM), usual class: inhibitors | 0.4% of 340,000 active | AID 624288 | gsp-mutant cells, cAMP HTRF, 30 min; calls by dose curve; cell line not stated here;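 further: intracellular cAMP measured with PDE inhibitor Ro 20-1724 present during compound exposure; nearly all actives have a fitted effect of over 65% in size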
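HTRF cAMP measurement after 30 min RT detection following 30 min, 37C compound treatment alongside […] (added as 300 uM solution) in G418-selected cells seeded at 2000/well and grown 16–24 h.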
gsp agonist = activates gsp, the McCune-Albright syndrome mutation | gsp mutant cells, cAMP HTRF, 30 min | Potency, µM (titrated, usually from 76.9 µM), actives largely listed as activators | 0.13% of 340,000 active; active means well fitted activation curve with a large enough effect; inconclusive means small, poorly fitted or top-dose-only effect, or another doubt; inactive means no such curve, though single readings can be large or run the other way; cell line not stated here;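 further: phosphodiesterase inhibitor Ro 20-1724 added with compounds to block cAMP breakdown; nearly all actives have a fitted effect of over 60% in size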
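Cells stably selected in G418 were plated at 2000/well, grown 16-24 hr, then given compounds in DMSO with the PDE inhibitor […] (300 uM solution added) for 30 min at 37C; cAMP was read by HTRF.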
12-LOX inh = blocks human arachidonate 12S-lipoxygenase; purified 12hLO, xylenol orange hydroperoxide absorbance; Potency, µM (series often up to 108 µM), most hits filed as inhibitors; 1.1% of 580,000 active; AID 1671190
Target sequence (P18054 whole entry, looked up): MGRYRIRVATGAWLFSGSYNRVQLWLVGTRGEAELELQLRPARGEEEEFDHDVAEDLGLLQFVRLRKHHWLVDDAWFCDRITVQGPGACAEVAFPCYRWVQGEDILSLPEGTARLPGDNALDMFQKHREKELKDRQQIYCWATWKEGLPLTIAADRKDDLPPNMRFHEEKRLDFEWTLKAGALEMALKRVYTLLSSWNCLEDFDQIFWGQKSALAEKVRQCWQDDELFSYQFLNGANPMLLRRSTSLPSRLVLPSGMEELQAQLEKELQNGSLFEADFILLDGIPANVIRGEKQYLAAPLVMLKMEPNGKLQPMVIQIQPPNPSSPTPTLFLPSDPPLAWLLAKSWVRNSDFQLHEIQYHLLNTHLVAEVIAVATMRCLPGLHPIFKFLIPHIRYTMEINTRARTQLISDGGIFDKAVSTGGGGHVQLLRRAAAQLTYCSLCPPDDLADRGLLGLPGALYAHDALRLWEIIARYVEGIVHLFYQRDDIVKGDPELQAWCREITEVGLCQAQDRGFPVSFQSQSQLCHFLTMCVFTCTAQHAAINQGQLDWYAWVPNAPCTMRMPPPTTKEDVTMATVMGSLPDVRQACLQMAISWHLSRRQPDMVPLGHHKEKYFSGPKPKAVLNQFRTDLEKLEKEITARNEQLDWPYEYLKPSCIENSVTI
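Purified human 12hLO at 150 nM in 25 mM Hepes, 0.01% Triton X-100, pH 7.0, preincubated 15 min at room temperature with compound. Reaction started with 40 uM arachidonic acid, 30 min at room temperature. Hydroperoxide measured by Fe-xylenol orange, 573/405 nm absorbance ratio.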
Of the large screens only hits and unclear results are named; the others gave an inactive call; ! = not confirmed by another sample. Sampled rows, rich in hits. Any-hit rate of the full collection: about 1.6%. Unless noted, the call rests on the fitted dose curve; in most records, active means well fitted curve in the direction sought with a large enough effect; inconclusive means small, poorly fitted or top-dose-only effect, or another doubt; inactive means no such curve, though single readings can be large; an effect the other way counts as inactive or inconclusive.

CCCc1nc(SCC(=O)c2ccccc2)c2c(=O)n(C)c(=O)n(C)c2n1	gsp antagonist 35.5µM
CCOC(=O)C1=C(C)NC(C)=C(C(=O)OC)[C@H]1c1cccc([N+](=O)[O-])c1	none (no result: Mito fusion act, FUS yeast rescue, gsp antagonist, gsp agonist)
O=C1CCSc2c1cccc2C(=O)Nc1ccc(F)c(Cl)c1	none (no result: Mito fusion act, FUS yeast rescue, gsp antagonist, gsp agonist)
CNC(=O)C1CCCN(Cc2nc(-c3cccc(Oc4ccccc4)c3)oc2C)C1 (stereo not given)	none (no result: Mito fusion act, FUS yeast rescue, gsp antagonist, gsp agonist)
Cc1cc(C)c2c(N)c(C(=O)NN3CC(=O)N(c4ccccc4)CC3=O)sc2n1	12-LOX inh 50µM
COC(=O)CC(N)c1ccc(Br)cc1 (stereo not given)	none
O=C(O)CCC(=O)N1N=C(c2ccc(Br)cc2)CC1c1ccc(Br)cc1 (stereo not given)	gsp antagonist inconclusive, 12-LOX inh inconclusive
COc1ccc2sc(NC(C)=O)nc2c1	12-LOX inh inconclusive
Cc1occc1C(=O)OCC(=O)c1sc2ccccc2c1C	12-LOX inh 31.6µM (no result: Mito fusion act, FUS yeast rescue, gsp antagonist, gsp agonist)
COC(=O)CC(N)c1ccccc1 (stereo not given)	none (no result: Mito fusion act, FUS yeast rescue, gsp antagonist, gsp agonist)
C#CCNC(=O)C[C@@H]1C[C@@]2(C(=O)OCC)CCCC=C2N(CCCCCCCC)C1=O	FUS yeast rescue 10µM, 12-LOX inh inconclusive (no result: Mito fusion act, gsp antagonist, gsp agonist)
NC(=O)N/N=C/c1cn(-c2ccccc2)nc1-c1cccs1	none
CC1CCN(C2CCN(S(=O)(=O)c3ccc(C(F)(F)F)cc3)CC2)CC1	Mito fusion act 11µM
CC(C)OC(=O)CC(=O)c1sc2nc3c(cc2c1N)CN(C)CC3	FUS yeast rescue 13µM (no result: 12-LOX inh)
O=[N+]([O-])c1cc(C2Nc3cccc4cccc(c34)N2)ccc1Cl	12-LOX inh 40µM (no result: FUS yeast rescue)
Brc1ccccc1-c1nnc(CN2CCCCC2)o1	none (no result: Mito fusion act, FUS yeast rescue, gsp antagonist, gsp agonist)
Cc1cc(C)c2c(N)c(C(=O)NN3CC(=O)N(c4cccc(Cl)c4)CC3=O)sc2n1	none
CCNC[C@H]1O[C@H](Cc2cc(-c3ccc(F)cc3)on2)CC[C@@H]1O	none (no result: Mito fusion act, FUS yeast rescue, gsp antagonist, gsp agonist)
COC(=O)[C@H]1[C@H](CO)[C@H]2Cn3c(ccc(Br)c3=O)[C@H]2N1C(C)=O	none (no result: Mito fusion act, FUS yeast rescue, gsp antagonist, gsp agonist)
O=C(CCn1nnc2ccccc21)Nc1nnc(Cc2ccccc2)s1	gsp antagonist 32µM, gsp agonist inconclusive (no result: FUS yeast rescue)
COc1ccccc1NC(=S)NC1CCC(CC2CCC(NC(=S)Nc3ccccc3OC)CC2)CC1 (stereo not given)	12-LOX inh 32µM (no result: FUS yeast rescue)
C/C(=N\Nc1ccc([N+](=O)[O-])cc1)c1ccc(N)cc1	12-LOX inh inconclusive (no result: FUS yeast rescue)
COC(=O)CC(NC(=S)NC(=O)c1ccccc1)c1ccc(Br)cc1 (stereo not given)	12-LOX inh 7.9µM
COc1ccc(S(=O)(=O)Nc2ccc(Cl)c(S(=O)(=O)N3CCOCC3)c2)cc1	none (no result: Mito fusion act, FUS yeast rescue, gsp antagonist, gsp agonist)
COc1cc(/C=C(/NC(=O)c2ccccc2)C(=O)O)ccc1OCc1ccccc1	none (no result: Mito fusion act, FUS yeast rescue, gsp antagonist, gsp agonist)
Cc1ccc(-c2cc(C(=O)N3CC(C)CC(C)C3)c3ccccc3n2)o1 (stereo not given)	FUS yeast rescue inconclusive, 12-LOX inh 35.5µM (no result: gsp antagonist)
CC(C)c1ccc(C2CC(c3ccc(Br)cc3)=NN2C(N)=S)cc1 (stereo not given)	Mito fusion act inconclusive, 12-LOX inh 44.7µM
O=S(=O)(c1ccccc1F)N1CCC(Oc2ccc(-n3cnnn3)cc2)CC1	Mito fusion act 10µM, 12-LOX inh inconclusive
O=C(O)c1cccc(N/N=C/c2cn(-c3ccccc3)nc2-c2cccs2)c1	12-LOX inh 45µM
C/C(=N/Nc1ccc2ccccc2c1)c1ccccc1	12-LOX inh 2µM (no result: Mito fusion act, FUS yeast rescue, gsp antagonist, gsp agonist)
COc1cc(C(=O)NC(=S)NNC(=O)[C@H]2C[C@@H]2c2ccccc2)cc(OC)c1OC	12-LOX inh 32µM
COc1ccc2cc(/C=C3\SC(=S)NC3=O)c(N3CCOCC3)nc2c1	gsp antagonist 35µM, 12-LOX inh inconclusive (no result: FUS yeast rescue)
Cc1noc(-c2ccc3c(c2)OCO3)c1C(=O)NCCSCc1ccco1	none (no result: Mito fusion act, FUS yeast rescue, gsp antagonist, gsp agonist)
CCCN(CCC)S(=O)(=O)NC1CCN(c2ncccn2)CC1	none (no result: Mito fusion act, FUS yeast rescue, gsp antagonist, gsp agonist)
COc1cc(/C=N/O)c(Br)c(Br)c1OC	none (no result: Mito fusion act, FUS yeast rescue, gsp antagonist, gsp agonist)
Cc1nn(Cc2n[nH]c(=S)n2Cc2ccccc2)c(C)c1Cl	12-LOX inh 45µM
COc1ccccc1NC(=S)NC1CCCC1	12-LOX inh inconclusive (no result: Mito fusion act)
O=C(NC1C(=O)NNC1c1ccccc1)c1ccccc1 (stereo not given)	12-LOX inh inconclusive
